“And” between values parts separate entries of the source, which are not always exact repeats. Equal values may be shown once. Records with an inconclusive call do not appear. A number with no mark means an inactive call. The source made the active and inactive calls. The call rests on the fitted dose curve; in most records, active means well fitted inhibition curve with a large enough effect; inconclusive means small, poorly fitted or top-dose-only effect; inactive means flat fitted curve, though single readings scatter.

We go through 27 compounds from PubChem BioAssay (NCATS).
Potency means the concentration at half of the fitted maximal effect.

The first experiment in a line: qHTS profiling for inhibitors of Plasmodium falciparum proliferation (AID 504749). Further: nearly all actives have a fitted effect of over 60% in size.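 On activity, negative = inhibition: 0% = DMSO vehicle and full inhibition = artemisinin control.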 To be noted: P. falciparum in erythrocytes, SYBR Green DNA, 72 h; at 28.7 µM (top of the series); parasite line B. Summed up:
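Readout was DNA-dye fluorescence from lysed cultures, ex 485/em 535 nm. Parasitized red cells had grown 72 h with compound; data scaled between 0.29 uM artemisinin and DMSO wells and corrected using vehicle-only plates.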
Take `C=CCN1C(=O)C(CC(C)C)NC1=S` (configuration not stated): the activity, negative = inhibition was -2.47% and 3.7%.
On to `CN1CCN(c2cc3c(nn2)Oc2ccccc2N3C)CC1`, for which the activity, negative = inhibition was 1.64%.
On to `O=C(/C=C/c1ccccc1)NCCO`, for which the activity, negative = inhibition is -2.74%.
The same measure, in the same setting: with `Cc1[nH]cnc1CN1CCc2c(c3ccccc3n2C)C1=O` the figure was 7.41%; with `Nc1ccc(C(=O)O)c(O)c1`, -22.6%.
For `COc1cc(/C=C/C(=O)N2CCN(CC(=O)N3CCCC3)CC2)cc(OC)c1OC`, the activity, negative = inhibition was 8.7%.
For `O=C(O)c1cc(O)c(O)c(O)c1`, the activity, negative = inhibition was -29.8%.
On to `O=C(O)[C@H](O)[C@@H](O)[C@H](O)[C@H](O)CO`, for which the activity, negative = inhibition is 5.65%.
The same measure, in the same setting: as for `O=C(O)/C=C/C(O)c1ccc(Cl)cc1` (configuration not stated), the figure is 10.3%; as for `O=C(O)COc1ccc(C(=O)c2cccs2)c(Cl)c1Cl`, 6.94% and 2.12%.
Same read-out and setting: with `C=C(Nc1ccc(OCC)cc1)Nc1ccc(OCC)cc1` the figure was -29.4% and 7.39%; with `Cc1ccc(O)c(-n2nc3ccccc3n2)c1`, 15.3%; with `CCCCC[C@H](O)/C=C/[C@@H]1[C@@H](C/C=C\CCCC(=O)O)[C@@H](O)C[C@H]1O`, 11%.
Still for that read-out and setting: with `Oc1c(Br)cc(Br)c2cccnc12` the figure was -18.5%; with `Cc1cc(O)c2ccccc2c1O`, -10.1%; with `O=C(Nc1ccc(C(=O)O)c(O)c1)c1ccccc1`, -1.01%.
Regarding `Nc1ccc(O)c(C(=O)O)c1`, the activity, negative = inhibition is -10.7%.
On the same count and under the same terms, with `Clc1ccccc1-c1nc(-c2ccncc2)no1` the figure was -1.37%; with `Cc1ccccc1CNc1ncnc2c1ncn2C1OC(CO)C(O)C1O` (configuration not stated), -2%; with `O=C1CN(/N=C/c2ccc(-c3ccc([N+](=O)[O-])cc3)o2)C(=O)N1`, -1.58%.
For `CC1(C)C[C@@H]1C(=O)N/C(=C\CCCCSC[C@H](N)C(=O)O)C(=O)O`, the activity, negative = inhibition is -12.7%.
Still for that read-out and setting: with `CC(C(=O)O)c1ccc2c(c1)[nH]c1ccc(Cl)cc12` (configuration not stated) the figure was 2.58%.

Staying with this experiment, now noted: P. falciparum in erythrocytes, SYBR Green DNA, 72 h; parasite line A.
In the case of `CC(=O)[C@]1(O)Cc2c(O)c3c(c(O)c2[C@@H](O[C@H]2C[C@H](N)[C@H](O)[C@H](C)O2)C1)C(=O)c1c(O)cccc1C3=O`, the Potency was 7.08 µM (active).
In the case of `O=C(CCN1CCN(CCO)CC1)N1c2ccccc2Sc2ccc(C(F)(F)F)cc21`, the Potency was 14.1 µM (active).
Turning to `COC(=O)C1=C(C)NC(C)=C(C(=O)OCC(C)C)C1c1ccccc1[N+](=O)[O-]` (configuration not stated), the Potency was 11.2 µM (active).
On the same count and under the same terms, as for `Cc1nc2ccccc2n1Cc1ccc(Cl)cc1`, the figure is 12.6 µM (active).
For `CN(C)c1ccc(C(=C2C=CC(=[N+](C)C)C=C2)c2ccccc2)cc1`, the Potency was 11.2 µM (active).
